In PubChem BioAssay AID624417 (National Center for Advancing Translational Sciences (NCATS), 2012):
Out of some 410,000 compounds screened, about 6,400 (1.6%) were called active. Not shown: some 20% with an inconclusive outcome. Many of the other results were omitted from the sample, so actives are more common in it than they were. Values without a mark were called inactive. The call rests on the fitted dose curve; in most records, active means well fitted inhibition curve with a large enough effect; inconclusive means small, poorly fitted or top-dose-only effect; inactive means no such curve, though single readings can be large or run the other way.

Each compound was assayed against Glucagon-like peptide 1 receptor (Homo sapiens) (UniProt P43220) (assay: qHTS of GLP-1 Receptor Inverse Agonists (Inhibition Mode)). Details: HEK293 GLP-1R CRE-luciferase, luminescence, 24 h, GLP-1R form is constitutively active; series mostly up to 38.3 µM; activity change, negative = inhibition: at the top concentration.
Glucagon-like peptide 1 receptor (Homo sapiens), sequence (P43220 whole entry, looked up): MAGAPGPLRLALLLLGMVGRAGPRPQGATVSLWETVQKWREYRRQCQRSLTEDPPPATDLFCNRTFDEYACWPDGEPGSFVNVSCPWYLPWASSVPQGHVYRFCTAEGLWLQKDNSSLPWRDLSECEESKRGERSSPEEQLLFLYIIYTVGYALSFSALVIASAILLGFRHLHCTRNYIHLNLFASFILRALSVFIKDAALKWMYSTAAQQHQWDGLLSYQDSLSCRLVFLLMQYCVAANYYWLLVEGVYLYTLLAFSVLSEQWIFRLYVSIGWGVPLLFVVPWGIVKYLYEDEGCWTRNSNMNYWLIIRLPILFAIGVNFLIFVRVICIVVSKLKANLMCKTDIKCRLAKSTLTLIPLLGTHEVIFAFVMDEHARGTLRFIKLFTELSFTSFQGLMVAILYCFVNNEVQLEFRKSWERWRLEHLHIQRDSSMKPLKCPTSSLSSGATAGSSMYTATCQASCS
Summary of the method: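 Stable HEK293 clone (constitutively active GLP-1R + cAMP-response luciferase); 200 cells/uL plated, 12 h pre-culture, compound 24 hr, 37 deg C/5% CO2; detection reagent 12 min RT; luminescence.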
Further: nearly all actives have a fitted effect of over 55% in size.
On the % scale 0 is the no-effect control and ±100 the full control effect; potency means the concentration at half of the fitted maximal effect.

Compared with `O=C(CC[C@H]1O[C@@H](n2ccc(=O)[nH]c2=O)[C@H](O)[C@@H]1O)N[C@H](Cc1ccccc1)C(=O)NCCCN1CCCC1=O`, `COC(=O)[C@]12CCCCC=C1N(Cc1ccco1)C(=O)[C@H](CC(=O)NCCCCc1ccccc1)C2` is lower in “activity change, negative = inhibition” value: 13.3% for the first, -33.9% for the second.

Going from `CC(=O)Nc1ccc2c3c(ccc([N+](=O)[O-])c13)CC2` to `Cn1ncc([N+](=O)[O-])c1C(=O)Nc1cc(Cl)ccc1Cl`, the “activity change, negative = inhibition” value falls from 1.13% to -4.93%.

Compared with `O=C(OCc1cn([C@@H]2C[C@H](c3ccc(Cl)cc3)N(Cc3cccs3)C[C@H]2O)nn1)c1ccccc1`, `O=C(C1=C[C@H](C2CC2)C[C@H](OCc2ccc(CO)cc2)O1)N1CCN(Cc2ccccc2)CC1` is lower in “activity change, negative = inhibition” value: 18% for the first, 5.02% for the second.

First: CCC(=O)N1Cc2cc(C(=O)NCc3cccc(F)c3)nc(-c3cccc(C4=CCCC4)c3)c2[C@H]1CCO
Second: Cc1ccccc1Cn1c(C)c(C(=O)NCc2cccc(C(F)(F)F)c2)sc1=O
The “activity change, negative = inhibition” value of the first is higher: 16% for the first, -0.425% for the second.

First: CCCOc1ccc(F)cc1-c1cc(C(=O)Nc2ccc(F)cc2)[nH]n1
Second: COc1ccccc1CNC(=O)c1cc(-c2cc(F)ccc2OC)n[nH]1
The “activity change, negative = inhibition” value of the first is higher: -12.9% for the first, -19.5% for the second.

Compared with `O=C(C(=O)N1CCC(c2ccccc2)CC1)c1ccccc1`, `O=C(c1ccccc1)C(O)(CN1CCCCC1)c1ccccc1` (stereo not given) is lower in “activity change, negative = inhibition” value: 16% for the first, 7.83% for the second.

First: CN(c1ccccc1)S(=O)(=O)c1cccc(C(=O)NNC(=O)c2ccncc2)c1
Second: CN(c1ccc(OCC(=O)O)cc1)S(=O)(=O)c1ccc2ccccc2c1
The “activity change, negative = inhibition” value of the first is higher: 4.37% for the first, 3.29% for the second.

Compared with `CN(C)S(=O)(=O)c1cccc(NC(=O)Cc2ccsc2)c1`, `CCc1cccc(NC(=O)CSc2nccn2C)c1` is lower in “activity change, negative = inhibition” value: 31.4% for the first, 0.0761% for the second.

Going from `Cc1ccc(F)c(S(=O)(=O)NC(=O)C2(C)CCN2C(=O)CCc2cccs2)c1` (stereo not given) to `CC1(C(=O)NS(=O)(=O)c2ccccc2)CCN1C(=O)c1ccccc1` (stereo not given), the “activity change, negative = inhibition” value rises from -4.2% to 22.7%.

Going from `COCCN(C(=S)Nc1ccccc1OC)C1CCN(C(C)C)CC1` to `CCCCCN(C(=O)NC(=O)Nc1ccccc1OC)S(C)(=O)=O`, the “activity change, negative = inhibition” value rises from -16.1% to -1.5%.

First: Cc1cccc(NC(=S)N(CCN(C)C)C(C)c2ccco2)c1 (stereo not given)
Second: Cc1ccc(C)c(NC(=S)NNC(=O)c2csc(C)c2)c1
The “activity change, negative = inhibition” value of the first is lower: -25.9% for the first, 3.02% for the second.

First: Cc1ccc(S(=O)(=O)N2C[C@@H](C)[C@]3(C2)[C@H](O)[C@H](OC(=O)NCc2ccccc2)C[C@H]2C(=O)N(c4ccccc4)C(=O)[C@H]23)cc1
Second: O=C(NCCS(=O)(=O)N1CCN(c2ccccc2)CC1)c1cc(=O)c2ccccc2o1
The “activity change, negative = inhibition” value of the first is lower: -29.8% for the first, -0.814% for the second.

First: O=C(NCc1ccccc1)C1=C[C@@H](c2ccccc2)C[C@@H](OCCCCO)O1
Second: O=C(NCCc1csc(-c2ccccc2)n1)c1ccccc1F
The “activity change, negative = inhibition” value of the first is higher: 10.3% for the first, -18.6% for the second.

Going from `CCCNC(=O)C[C@@H]1CC[C@@H]2[C@H](COC[C@H](O)CN2C(=O)c2cc(Cl)cc(Cl)c2)O1` to `Cc1ccc(NC(=O)COC(=O)C2CC2)cc1S(=O)(=O)N1CCOCC1`, the “activity change, negative = inhibition” value falls from 10.5% to -1.9%.

Going from `CCOc1c(Br)cc(/C=C2\C(=O)N(CCC#N)N=C2C)cc1OC` to `COC(=O)c1ccc2nc(-c3cccc(Br)c3)c(Cc3ccc(OC)cc3C)n2c1`, the “activity change, negative = inhibition” value falls from -9.5% to -12%.

Compared with `Cc1cccc(C)c1-n1c(C)cc(/C=C2\C(=O)NN(c3ccccc3)C2=O)c1C`, `CC(=O)Nc1cccc(/C(C)=N/NC(=O)c2c(-c3ccccc3Cl)noc2C)c1` is higher in “activity change, negative = inhibition” value: -33.4% for the first, 4.71% for the second.

Going from `CCOC(=O)C1(C)CCCN(C(=O)c2ccc(F)c(Cl)c2)C1` (stereo not given) to `CCCNC(=O)C1(C)CCN(C(=O)c2ccccc2OC(F)(F)F)C1` (stereo not given), the “activity change, negative = inhibition” value falls from 10.9% to -9.35%.

First: CC(C)C[C@H]1CNC(=O)C(=O)N1C[C@H]1CCCN1C[C@H](Cc1ccc(O)cc1)N1C[C@H](CC(C)C)N(CC2CCCCCC2)C(=O)C1=O
Second: CC(C)C[C@H]1CNC(=O)C(=O)N1C[C@@H]1CCCN1C[C@H](Cc1ccccc1)N1C[C@H](CC(C)C)N(CC2CCCCCC2)C(=O)C1=O
The “activity change, negative = inhibition” value of the first is lower: 16.7% for the first, 24.7% for the second.

Compared with `O=C(OCc1cc(=O)n2ccsc2n1)C1(c2ccc(Cl)cc2)CC1`, `O=C(OCCN1CCOCC1)C1(c2ccccc2)CCCCC1` is lower in “activity change, negative = inhibition” value: 38.1% for the first, -20% for the second.

Going from `CC=CCn1c(SCCCc2ccccc2)nc2c1c(=O)[nH]c(=O)n2C` to `CNC(=O)C[C@H]1C(=O)N(Cc2ccccc2)C[C@@H]1CSC`, the “activity change, negative = inhibition” value falls from 9.86% to 3.07%.

First: CCC(=O)N1CCCC1(C)C(=O)Nc1ccc2c(c1)CCN2C(C)=O (stereo not given)
Second: CC(C)CNC(=O)C1(C)CCCN1C(=O)CSc1ccccc1 (stereo not given)
The “activity change, negative = inhibition” value of the first is higher: 20.5% for the first, -1.66% for the second.

First: O=C(O)c1ccc(N=NN2CCOCC2)cc1
Second: O=[N+]([O-])c1ccc(N2CCOCC2)cc1
The “activity change, negative = inhibition” value of the first is lower: 0.44% for the first, 2.47% for the second.

First: COc1ccc(C(=O)C(OP(=O)(OC)OC)c2ccccc2OC)cc1 (stereo not given)
Second: COc1ccccc1C(CNC(=O)c1ccc(C)c(S(=O)(=O)N2CCCCC2)c1)N(C)C (stereo not given)
The “activity change, negative = inhibition” value of the first is higher: 5.29% for the first, -12.3% for the second.

First: COc1cnn(-c2ccc([N+](=O)[O-])cc2)c(=O)c1Cl
Second: COc1ccccc1NC(=O)c1cc(C2CC2)nc2c1c(C)nn2-c1ccc(C)cc1
The “activity change, negative = inhibition” value of the first is higher: 16% for the first, -11.6% for the second.

First: COc1ccc(S(=O)(=O)N[C@@H]2C=C[C@@H](CC(=O)N3CCc4ccccc4C3)O[C@@H]2CO)cc1
Second: Cc1ccccc1OCC(=O)Nc1ccc(S(=O)(=O)N2CCOCC2)cc1
The “activity change, negative = inhibition” value of the first is higher: 5.11% for the first, 0.83% for the second.

Going from `O=S(=O)(c1cccc(C(F)(F)F)c1)N1CCN(c2cnccn2)CC1` to `CC(=O)Nc1ccc(NC(=O)C2CCCN2S(=O)(=O)c2cccc(C(F)(F)F)c2)cc1` (stereo not given), the “activity change, negative = inhibition” value falls from -8.51% to -10.5%.

Compared with `CC(C)c1ccc(NC(=S)NNc2ccc(Cl)c(C(=O)O)c2)cc1`, `COc1ccc(NC(=O)c2cc(-c3ccc(C)o3)nc3ccccc23)cc1` is lower in “activity change, negative = inhibition” value: -22.4% for the first, -24.4% for the second.

Compared with `CCCC(=O)NC(Nc1ccccc1OC)C(Cl)(Cl)Cl` (stereo not given), `CCN(C(=O)Nc1cccc2ccccc12)c1ccccc1` is lower in “activity change, negative = inhibition” value: 0% for the first, -26.5% for the second.

First: CCc1nc2ccc(C(=O)N(C)Cc3ccco3)cn2c1N(C)C(=O)Cc1ccccc1
Second: COCCNC(=O)c1ccccc1-c1nc(-c2ccccc2Cl)no1
The “activity change, negative = inhibition” value of the first is lower: -3.62% for the first, -3.04% for the second.

Going from `OC[C@@H]1CN(C2CCCC2)C[C@H](n2cnc3c(NC4CCC4)ncnc32)O1` to `CN1OC[C@@H]2CN(C(=O)c3cccnc3)[C@H](c3ccc(N4CCCCC4)cc3)C[C@@H]21`, the “activity change, negative = inhibition” value rises from -2.75% to 22.9%.

Going from `Cc1ccccc1OCC(=O)Nc1ccc2c(c1)ncn2C` to `Cc1ccc(NC(=O)CCC(=O)N2CCC(c3ccccc3)=N2)cc1S(=O)(=O)N1CCCCC1`, the “activity change, negative = inhibition” value falls from 17.7% to 4.32%.

First: COc1ccc(NC(=O)C2=NNC(=O)CC2)cc1S(=O)(=O)N1CCCCC1
Second: CC(C)[C@H](NC(=O)c1ccccc1F)C(=O)Nc1cccc(S(=O)(=O)N2CCOCC2)c1
The “activity change, negative = inhibition” value of the first is higher: 33.5% for the first, -8.55% for the second.

First: Nc1nc(CSc2nnnn2-c2ccccc2)nc(Nc2ccccc2)n1
Second: Oc1ccccc1-c1nc2ccc(Cl)cn2c1Nc1ccc2c(c1)OCCO2
The “activity change, negative = inhibition” value of the first is higher: 25.2% for the first, 4.4% for the second.

First: CCOC(=O)C1=CCC2C(=O)N(Cc3ccccc3)C(=O)C12 (stereo not given)
Second: CC1(C(=O)NCc2ccccc2)CN(S(C)(=O)=O)CC(=O)N1CC(F)(F)F (stereo not given)
The “activity change, negative = inhibition” value of the first is higher: 19.7% for the first, -0.0418% for the second.

Compared with `OC[C@H]1O[C@@H](c2nc(-c3nc(-c4ccc(F)cc4)no3)cs2)[C@H](O)[C@@H](O)[C@H]1O`, `Cc1ccc(S(=O)(=O)N(C)C)cc1NC(=O)COC(=O)c1c(C)noc1C` is higher in “activity change, negative = inhibition” value: 0.715% for the first, 2.65% for the second.

Compared with `CCNC(=O)C1CCCN(C(=O)c2ccc(OC)cc2OC)CC1` (stereo not given), `COc1ccc(NC(=O)N(C)C[C@@H]2OCc3cn(nn3)CCCC(=O)N([C@H](C)CO)C[C@H]2C)c(OC)c1` is lower in “activity change, negative = inhibition” value: 20.1% for the first, -5.31% for the second.

First: Oc1ccc(-c2nc3ccc(Cl)cn3c2Nc2ccc3c(c2)OCO3)cc1
Second: CC1(C2CC2)NC(=O)N(CC(=O)N2CCN(c3ccccc3F)CC2)C1=O (stereo not given)
The “activity change, negative = inhibition” value of the first is higher: 5.13% for the first, 3.81% for the second.

`CN(c1ccccc1)S(=O)(=O)c1cccc(NC(=O)Cc2c(F)cccc2Cl)c1` was tested, and the Potency was 7.94 µM (active).
For `CCc1cccc(NC(=S)N(CCN(C)C)C2CCN(C(C)C)CC2)c1`, the Potency was 5.01 µM (active).
In the case of `CCc1cccc(NC(=O)CCCN2C(=O)C(c3ccccc3)Oc3cccnc32)c1` (stereo not given), the Potency is reported as 7.94 µM (active).
`CCc1cccc(NC(=O)CCNS(=O)(=O)c2cccc3nonc23)c1` was tested, and the Potency was “inactive”.
`O=C(NCc1ccccc1)C1=C[C@@H](C2CCCCC2)C[C@@H](OCc2ccc(CO)cc2)O1` was tested, and the Potency was 10 µM (active).
With `COc1cc(/C=C2/C(=O)NN(c3cccc(Cl)c3)C2=O)cc(Br)c1O` the Potency was 5.01 µM (active).
In the case of `CC(=O)N1CCC(C(=O)OCc2ccc(Cl)cc2)(c2ccccc2)CC1`, the Potency is reported as 10 µM (active).
`O=C(O)c1cccc(N=NN2CCCCCC2)c1` was tested, and the Potency was 3.55 µM (active).
With `O=c1[nH]n(-c2ccc([N+](=O)[O-])cc2)c(=O)c2ccccc12` the Potency was 5.01 µM (active).
In the case of `O=S(=O)(c1cccc(C(F)(F)F)c1)N1c2ccccc2-n2cccc2C1c1cccnc1` (stereo not given), the Potency is reported as 10 µM (active).
With `Cc1ccc(C)c(NC(=S)NNC(=S)Nc2ccc(C(C)C)cc2)c1` the Potency was 3.55 µM (active).
In the case of `CCCCCCCC(=O)NC(Nc1ccccc1OC)C(Cl)(Cl)Cl` (stereo not given), the Potency is reported as 6.31 µM (active).
With `COc1ccccc1C(=O)Nc1ccc(C)c(S(=O)(=O)N2CCCCC2)c1` the Potency was 14.1 µM (active).
`Cc1ccccc1OCC(=O)Nc1ccc(N2CCN(C(=O)C(C)C)CC2)c(Cl)c1` was tested, and the Potency was 3.98 µM (active).
`CCc1ccccc1OCC(=O)Nc1ccc(C)c(S(=O)(=O)N2CCCCCC2)c1` was tested, and the Potency was 8.91 µM (active).
With `Cc1onc(-c2ccccc2Cl)c1C(=O)NCCn1ccc2ccccc21` the Potency was 6.31 µM (active).
`COc1cc(NC(=O)c2cc(C3CC3)nc3c2c(C)nn3-c2ccccc2)cc(OC)c1` was tested, and the Potency was 10 µM (active).
For `CCc1noc(C)c1C(=O)Oc1ccc(N(C)S(=O)(=O)c2ccc(C)c(C)c2)cc1`, the Potency was 12.6 µM (active).
In the case of `COc1ccc(CCC(=O)NCCc2csc(-c3ccc(Cl)cc3)n2)cc1`, the Potency is reported as 10 µM (active).
With `COc1ccc(-c2nc(CCNC(=O)c3ccc(Br)o3)cs2)cc1` the Potency was “inactive”.
`Cc1cccc2nc(-c3ccc(Cl)s3)c(Nc3ccc4c(c3)OCCO4)n12` was tested, and the Potency was 10 µM (active).
